The list is not random: actives were taken first. Their share in the collection is about 3%.
Ub-GFP proteasome: proteasome inhibitors stabilizing ubiquitin-GFP reporter; Ubiquitin-GFP reporter cells, proteasome inhibition, GFP fluorescence; response scale: untreated = 0%, 10 µM MG-132 = 100%; 67,000 tested, under 10 active; Potency, µM (top dose mostly 45.9 µM), for inactives: at the highest dose activation (GFP accumulation), usual class: activators; active = well fitted activation curve with a large enough effect, not every such curve was filed as active; inconclusive = small, poorly fitted or top-dose-only effect, or another doubt; inactive = no such curve, though single readings can be large or run the other way; also: potency is read from the fitted curve at half-maximal effect
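U2OS cells stably expressing ubiquitin(G76V)-GFP, seeded overnight in 0.5% FBS medium, were exposed to compounds (qHTS, 46 uM to 2.9 nM) for 4 hr at 37 °C. GFP-positive cells were counted by laser cytometry (488 ex/515 em), normalized between basal and 10 uM MG-132.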
GFP derepression: epigenetic GFP locus derepression in mouse cells; mouse C127i GFP locus derepression, cytometry, 30 h; Potency, µM (top dose mostly 46.1 µM), for inactives: at the highest dose GFP derepression (activation); hit rate 0.09% among 68,000; also: % of control where 0% means no effect
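Murine C127i mammary cells carrying a silenced, stably integrated CMV-driven GFP reporter were treated with compound for 30 hours at 37 C. After PBS washes, GFP-positive cells were counted by laser-scanning microplate cytometry.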
TSHR ag: agonists of human thyroid stimulating hormone receptor; P16473; HEK293-CNG-TSHR cells (CNG channel as cAMP sensor), membrane potential dye, cAMP; Potency, µM (series often up to 57.1 µM), for inactives: top-dose activation, usual class: activators; hit rate 0.48% among 73,000; AID 926; active = well fitted activation curve with a large enough effect in the main read-out, with a control signal flat, not every such curve was filed as active; inconclusive = small, poorly fitted or top-dose-only effect, or a change in a side signal; inactive = no such curve, though single readings can be large or run the other way; % of control where 0% means no effect;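 also: the control signal comes from parental cells without the receptor; potency is read from the fitted curve at half-maximal effect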
Target sequence (P16473 whole entry, looked up): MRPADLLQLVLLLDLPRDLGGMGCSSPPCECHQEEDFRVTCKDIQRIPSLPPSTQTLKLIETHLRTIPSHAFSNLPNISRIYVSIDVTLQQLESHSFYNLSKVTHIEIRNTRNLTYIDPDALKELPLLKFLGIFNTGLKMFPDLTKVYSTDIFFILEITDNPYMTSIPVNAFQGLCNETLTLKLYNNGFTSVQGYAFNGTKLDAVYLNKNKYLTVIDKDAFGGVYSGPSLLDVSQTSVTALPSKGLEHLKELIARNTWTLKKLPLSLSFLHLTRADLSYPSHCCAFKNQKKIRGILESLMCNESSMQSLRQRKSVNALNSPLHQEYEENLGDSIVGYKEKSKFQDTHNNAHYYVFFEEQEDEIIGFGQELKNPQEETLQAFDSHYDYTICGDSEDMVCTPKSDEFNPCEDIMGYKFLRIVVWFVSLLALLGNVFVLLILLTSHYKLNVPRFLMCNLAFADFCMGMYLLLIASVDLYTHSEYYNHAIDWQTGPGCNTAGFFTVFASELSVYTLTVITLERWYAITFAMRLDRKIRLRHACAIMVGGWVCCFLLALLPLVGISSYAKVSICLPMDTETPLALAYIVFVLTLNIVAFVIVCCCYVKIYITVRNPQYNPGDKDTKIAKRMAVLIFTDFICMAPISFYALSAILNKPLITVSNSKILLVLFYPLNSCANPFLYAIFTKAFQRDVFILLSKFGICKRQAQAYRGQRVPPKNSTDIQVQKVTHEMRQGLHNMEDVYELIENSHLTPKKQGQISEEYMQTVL
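cAMP rise detected as CNG-channel membrane depolarization by fluorescent dye (emission 590 nm), 30 min after compound, following 60 min dye loading containing 100 uM RO 20-1724 at room temperature. Cells: TSHR/CNG HEK 293, with parental CNG HEK 293 as control.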
HEK293 cAMP cs: raises cAMP in parental HEK293 cells, TSHR agonist counter-screen; parental HEK293 CNG cAMP sensor, membrane potential fluorescence; AID 938; hit rate 2.5% among 73,000; Potency, µM (top dose mostly 57.1 µM), for inactives: at the top dose activation, most hits filed as activators; also: potency is read from the fitted curve at half-maximal effect; % of control where 0% means no effect; nearly all actives have a fitted effect of over 55% in size
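Counterscreen for endogenous-receptor signalling: CNG-channel HEK 293 cells report cAMP rise by membrane depolarization. After 60 min dye equilibration with 100 uM RO 20-1724, compounds incubated 30 min before bottom-read fluorescence at 590 nm.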
HBB splice mod: hemoglobin beta splicing modulation. HBB splicing reporter cell assay, activation; EGFP reporter with mutant IVS2-654 intron; response scale: normalised to 500 nM splice-correcting PNA. Potency, µM (highest dose often 46.1 µM), for the others: at the highest dose activation, usual class: activators. hit rate 0.06% among 65,000. AID 925; also: potency is read from the fitted curve at half-maximal effect; 0% is about no effect
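HeLa cells stably expressing EGFP interrupted by mutant beta-globin intron 2 (IVS2-654), 500/well in 2% FCS. Treated with compound for 2 days at 37C. Splicing correction scored as total well GFP intensity (488 nm excitation, 500-520 nm emission); 500 nM antisense PNA served as control.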
Numbers without * were called inactive; ? = inconclusive; / = no result shown; [ ] = another dose, or the depositor's remark. Unless noted, calls follow the shape of the dose curve; as a rule, active = well fitted curve in the direction sought with a large enough effect; inconclusive = small, poorly fitted or top-dose-only effect, or another doubt; inactive = no such curve, though single readings can be large; an effect the other way counts as inactive or inconclusive.

SMILES	Ub-GFP proteasome	GFP derepression	TSHR ag	HEK293 cAMP cs	HBB splice mod
Cc1noc(C)c1COC(=O)c1ccccc1NC(=O)Cc1ccccc1	1.0%	0.0%	?	?	-2.6%
CCC(=O)Nc1cc(C)c(NC(=O)C23CC4CC(CC(C4)C2)C3)cn1	0.0%	-1.6%	9.7%	-3.7%	-0.1%[57.5 µM]
Cc1cc2oc(=O)cc(CN3CCN(Cc4ccc5c(c4)OCO5)CC3)c2cc1C	-5.0%	0.0%	2.51µM*	-21.4%	0.0%[57.5 µM]
COc1cccc(NC(=O)CCN2CCN(c3ccccc3F)CC2)c1	/	/	?	25.1µM*	/
CC(C)=CCNc1ncnc2c1c(C#N)cn2[C@H]1O[C@@H](CO)[C@@H](O)[C@@H]1O	-3.9%[9.17 µM]	6.9%[9.22 µM]	2.1%[11.4 µM]	-3.7%[11.4 µM]	4.4%[9.22 µM]
CCc1cc(=O)oc2cc(C)c(CN3CCCC3)c(O)c12	/	-4.5%[20.6 µM]	/	/	/
c1ccc(-c2cc3c(nn2)CCc2nonc2-3)cc1	-7.8%	-2.2%	?	?	-1.3%[57.5 µM]
CCCn1c(=O)c(C(=O)NCc2ccncc2)c(O)c2ccccc21	0.0%	1.5%	?	?	0.0%[57.5 µM]
Cc1ccc2[nH]c3nc(CCCn4ccnc4-c4ccccc4)nnc3c2c1	/	/	/	-3.1%[11.4 µM]	-0.1%[9.22 µM]
O=C(CSc1nc2ccccc2c(=O)n1Cc1ccc(C(=O)NC2CC2)cc1)NCc1ccco1	-0.9%	4.3%	22.7%	19.7%	0.1%[0.369 µM]
CC(C)C(=O)Cc1ccc2ccccc2n1	1.4%[9.17 µM]	4.5%[9.22 µM]	1.3%[11.4 µM]	0.1%[11.4 µM]	1.2%[9.22 µM]
O=C(CN(c1ccc(F)cc1)S(=O)(=O)c1ccccc1)NCc1ccco1	2.0%	-1.7%	/	5.4%	/
COC(=O)[C@@H]1C(O)[C@@H](C(=O)OC)[C@H](C)N(C)[C@@H]1C (stereo not given in full)	-6.7%[9.17 µM]	-2.2%[9.22 µM]	-3.7%[11.4 µM]	-1.8%[11.4 µM]	4.5%[9.22 µM]
CCC(=O)[C@]12O[C@@]3(C4C(=O)OCCC41)N(Cc1ccccc1)C(C)=C(C(=O)OC)C(c1ccccc1)N3C2=O (stereo not given in full)	/	/	-2.0%[11.4 µM]	0.5%[11.4 µM]	0.3%[9.22 µM]
Cn1c(=O)c2c(-c3ccccc3)n(-c3ccccc3O)cc2n(C)c1=O	-4.2%	2.4%	0.9%	-1.0%	-1.3%
O=C(O)/C=C\C(=O)Nc1ccc2c(c1)-c1ccccc1C2	-6.2%[9.17 µM]	0.0%[9.22 µM]	-2.4%[11.4 µM]	-2.8%[11.4 µM]	1.9%[9.22 µM]
Cc1ccc(-n2nnnc2SCC(=O)Nc2ccccc2N2CCCCC2)cc1C	-1.1%	0.0%	?	3.16µM*	/
O=c1ccc2c(OCCCCc3ccccc3)c3ccoc3cc2o1	0.0%	1.1%	?	25.1µM*	0.2%
CCc1cc2cc(C(=O)N3CCN(Cc4ccccc4)CC3)sc2s1	-8.3%	0.0%	?	31.6µM*	-1.0%[9.22 µM]
CCNc1ccc(S(=O)(=O)C(F)(F)F)cc1NC(=O)C12CCC(CC1)C2	1.4%	2.2%	?	15.8µM*	-0.5%
COc1cc2c(cc1OC)-c1cc(Nc3ccc4c(c3)OCCO4)nc(=O)n1CC2	-5.5%	2.1%	/	-10.6%	-3.5%[57.5 µM]
COc1cc2c(cc1OC)-c1cc(NC3CCCCCC3)nc(=O)n1CC2	-3.5%	10.9%	10µM*	19.4%	-2.1%[57.5 µM]
CC(=O)Nc1ccc(SCC(=O)N(CCC#N)c2ccc(C)cc2)cc1	-1.7%	0.0%	8.8%	0.0%	-2.7%
Cc1ccc(NC(=O)CN(c2cc(C)cc(C)c2)S(=O)(=O)c2c(C)noc2C)nc1	16.7%	3.4%	?	20µM*	-0.8%
CCCCC(=O)N(C)C	/	/	7.7%	23.5%	0.9%
SMILES	Ub-GFP proteasome	GFP derepression	TSHR ag	HEK293 cAMP cs	HBB splice mod
Cc1ccc(S(=O)(=O)N2CCCCC2C(=O)NCc2ccco2)cc1 (stereo not given)	-0.4%	0.3%	15.8µM*	3.3%	-14.4%
O=C(Nc1ccc(N2CCOCC2)c(Cl)c1)C1CCCCC1	-10.0%	0.0%	?	25.1µM*	0.1%
Nc1ncn([C@@H]2O[C@@H](CO)[C@@H](O)[C@H]2O)c(=O)n1	-3.0%	-1.1%	1.3%	-2.8%	0.7%
CC(=O)Oc1cc(OC(C)=O)c2c(=O)cc(-c3ccc(OC(C)=O)c(OC(C)=O)c3)oc2c1	-1.3%	-0.1%[9.22 µM]	-6.1%	-10.5%	/
c1ccc(-c2cc3c(-n4cccc4)ncnc3o2)cc1	7.4%	-1.2%	?	20µM*	3.8%[57.5 µM]
COc1ccc(C(C)=O)cc1COC(=O)c1cc(C)oc1C	/	-2.1%	?	25.1µM*	-2.1%[0.369 µM]
CCOC(=O)c1ccc(N2C(=O)CC(SCC(N)C(=O)OCC)C2=O)cc1 (stereo not given)	1.5%	-1.3%	?	3.16µM*	0.5%
Cc1ccc(SCCNS(=O)(=O)c2ccc(F)cc2)cc1	9.5%[9.17 µM]	0.0%	1µM*	18.2%[11.4 µM]	-0.3%[0.0738 µM]
COC(=O)[C@@]1(Cc2ccccc2)[C@H]2c3cc(C(=O)N4CCCC4)n(Cc4cccc5ccccc45)c3C[C@H]2CN1C(=O)c1ccccc1	/	/	?	1.58µM*	-1.1%
Cc1onc(-c2ccccc2Cl)c1C(=O)Nc1ccc(OCC(=O)N2CCOCC2)cc1	7.4%[9.17 µM]	0.0%	?	3.98µM*	0.3%[0.0738 µM]
CN1C[C@H](C(=O)N[C@]2(C)O[C@@]3(O)[C@H]4CCCN4C(=O)[C@@H](Cc4ccccc4)N3C2=O)C[C@H]2c3cccc4[nH]cc(c34)C[C@@H]21	1.1%	7.0%[9.22 µM]	-10.3%	-4.9%	/
CCCn1c(-c2ccc(F)cc2)nc2c(NCCN(C(C)C)C(C)C)nc(C)nc21	1.0%	/	?	12.6µM*	-1.0%
O=c1[nH]c2[nH]c(=S)[nH]c(=S)c2[nH]1	4.3%[9.17 µM]	0.1%[9.22 µM]	0.6%[11.4 µM]	6.8%[11.4 µM]	-3.2%[9.22 µM]
COC(=O)c1ccc(CSc2nc3ccccc3c(=O)n2Cc2ccco2)o1	-0.1%	-1.4%	?	7.94µM*	-0.3%[57.5 µM]
O=C1C(Cl)=C(NC2CCc3ccccc32)C(=O)c2ncccc21 (stereo not given)	/	/	?	-23.5%	-0.9%
Cc1ccc(C(=O)CSC2=C(C#N)C(c3ccco3)C3=C(CC(C)(C)CC3=O)N2)cc1 (stereo not given)	4.4%	5.7%	13.8%	7.7%	1.0%
CCOc1cccc(-c2cc(C(=O)N/N=C/c3cccc(OC)c3O)[nH]n2)c1	/	/	/	8.5%	/
COc1ccc(C(=O)N(Cc2nc(-c3ccc(C)cc3)no2)C(C)C)cc1OC	-8.6%	/	27.9%	4.2%[11.4 µM]	-1.1%
CCC(=O)N[C@@H]1Cc2ccccc2[C@@H](c2ccccc2)C1	-1.1%	1.0%	?	20µM*	/
CCOC(=O)c1c(NC(=O)Cc2cccs2)sc(C)c1C	2.7%	2.2%	?	25.1µM*	-0.1%[9.22 µM]
CCCS(=O)(=O)NCCc1csc(-c2cccnc2)n1	4.4%	/	36.5%	4.3%	0.0%
Cc1cccc(C)c1-n1nnnc1SCSc1nnnn1-c1c(C)cccc1C	-2.6%	1.6%	?	15.8µM*	-1.2%
CC1CCN(C(=O)C2Cc3ccccc3CN2S(=O)(=O)c2ccc(F)cc2)CC1 (stereo not given)	13.7%	-0.3%	?	20µM*	-0.8%
O=C(CCN1CCN(c2ccc(Cl)cc2)CC1)Nc1ccccc1F	-3.4%	0.0%	?	25.1µM*	-0.9%[57.5 µM]
